Screening results as filed in PubChem BioAssay.
AmpC no deterg – AmpC beta-lactamase inhibition without detergent | P00811 | Potency, µM (highest dose often 57.1 µM), inactives show at the top dose activity change, negative = inhibition, hits mostly inhibitors | AmpC nitrocefin hydrolysis, absorbance 480 nm, 0.0001% Triton | AID 485341 | 330,000 tested, 0.52% active;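 further: plate controls were no compound for no effect and no enzyme for full effect; nearly all actives have a fitted effect of over 20% in size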
Target sequence (P00811 whole entry, looked up): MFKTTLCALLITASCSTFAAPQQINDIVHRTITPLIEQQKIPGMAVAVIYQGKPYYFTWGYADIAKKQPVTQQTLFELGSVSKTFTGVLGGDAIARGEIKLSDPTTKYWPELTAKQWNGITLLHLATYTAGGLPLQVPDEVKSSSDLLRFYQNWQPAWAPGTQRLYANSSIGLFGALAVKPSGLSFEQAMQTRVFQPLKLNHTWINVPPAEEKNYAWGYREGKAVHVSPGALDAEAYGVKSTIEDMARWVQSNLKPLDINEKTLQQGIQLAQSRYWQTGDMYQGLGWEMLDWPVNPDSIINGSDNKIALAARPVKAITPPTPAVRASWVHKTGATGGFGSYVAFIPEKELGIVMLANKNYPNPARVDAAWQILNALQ
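AmpC (5.3 nM in the dispensed reagent) in 20 mM phosphate pH 7.0 with 0.01% (detergent screen) or 0.0001% Triton X-100 was preincubated with compounds for 15 min at room temperature. Nitrocefin was then added from an 800 uM solution, and hydrolysis was followed at 480 nm.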
Sm TGR block – blocks Schistosoma mansoni thioredoxin glutathione reductase; Potency, µM (series often up to 114 µM), for the others: at the highest dose activity change, negative = inhibition, usual class: inhibitors; AID 485364; Q962Y6; purified TGR, DTNB reduction, TNB absorbance 405 nm; 360,000 tested, 3% active; further: nearly all actives have a fitted effect of over 60% in size
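TGR 20 nM + NADPH 100 uM (dispensed conc.), cpd preinc 15 min RT; start with NADPH (500 uM addition) then DTNB (15 mM addition). Kinetic TNB absorbance, 405 nm filter. Four-parameter Hill fit across titration.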
RE007 growth inh – less growth of the S. pombe RE007 Vpr strain | S. pombe RE007 Vpr strain, BacTiter-Glo ATP luminescence, 24 h | Potency, µM (highest dose often 92.2 µM), for the others: top-dose activity change, negative = less growth, most hits filed as inhibitors | 360,000 tested, 0.21% active | AID 651644; active means well fitted falling curve with a large enough effect; inconclusive means small, poorly fitted or top-dose-only effect; inactive means no such curve, though single readings can be large or run the other way; further: nearly all actives have a fitted effect of over 50% in size
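Fission yeast strain RE007, carrying one chromosomally integrated HIV-1 vpr copy, was seeded at OD 0.01 in PMG+AL medium with 23 nL pinned compound. After 24 h at 30 °C and 99% humidity, viability was read by BacTiter-Glo luminescence.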
Giardia FBPA inh – blocks Giardia fructose-bisphosphate aldolase activity. A8B2U2. purified Giardia FBPA. Potency, µM (highest dose often 59.6 µM), inactives show top-dose activity, negative = inhibition, hits mostly inhibitors. 290,000 tested, 0.71% active. AID 2451; further: nearly all actives have a fitted effect of over 55% in size
Target sequence (A8B2U2 whole entry, looked up): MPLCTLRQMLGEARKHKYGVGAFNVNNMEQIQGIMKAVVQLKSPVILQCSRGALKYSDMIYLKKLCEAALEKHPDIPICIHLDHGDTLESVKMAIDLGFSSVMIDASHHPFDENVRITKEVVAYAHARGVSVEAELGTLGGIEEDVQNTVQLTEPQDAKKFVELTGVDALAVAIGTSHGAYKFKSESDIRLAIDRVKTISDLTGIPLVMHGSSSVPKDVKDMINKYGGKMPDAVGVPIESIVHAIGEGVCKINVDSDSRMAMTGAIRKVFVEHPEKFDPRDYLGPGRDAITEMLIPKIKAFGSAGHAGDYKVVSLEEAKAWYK
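Giardia FBPA (40 nM reagent) was preincubated 10 min at RT with compound (up to 57.5 uM final), then substrate plus GAPDH/TPI/NAD/arsenate coupling system with diaphorase/resazurin was added; resorufin fluorescence (525/598 nm) was read after 20 min.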
AmpC detergent – blocks E. coli AmpC beta-lactamase in detergent assay; 370,000 tested, 0.041% active; Potency, µM (titrated, usually from 114 µM), without a hit: at the highest dose activity change, negative = inhibition, actives largely listed as inhibitors; P00811; AmpC hydrolysis of nitrocefin, absorbance 480 nm, 0.01% Triton;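 further: 0% = no-compound wells and -100% = no-enzyme wells; nearly all actives have a fitted effect of over 25% in size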
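20 mM phosphate pH 7.0 + 0.01% (detergent screen) or 0.0001% Triton X-100; 5.3 nM AmpC reagent; cpd preinc 15 min RT; nitrocefin (800 uM stock) to start; A480 q20 s × 4 min; Activity was normalised to no-enzyme and no-compound control wells.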
The depositor's hits bear a star; ! = not active in a repeat. Shown are actives, neighbours in structure and some others; about 3.4% of the full set was active somewhere. Unless noted, the call rests on the fitted dose curve; in most records, active means well fitted curve in the direction sought with a large enough effect; inconclusive means small, poorly fitted or top-dose-only effect, or another doubt; inactive means no such curve, though single readings can be large; an effect the other way counts as inactive or inconclusive. Unless noted, on the % scale 0 is the no-effect control and ±100 the full control effect; potency means the concentration at half of the fitted maximal effect.

`CC(C)N1CCC(=NNc2ccc(S(=O)(=O)N3CCOCC3)cc2[N+](=O)[O-])CC1` gave AmpC no deterg 4%, Sm TGR block 35µM*, RE007 growth inh 4%, Giardia FBPA inh 1% and AmpC detergent inconclusive.
`C=C(C)C(=O)OCCO` gave Giardia FBPA inh 1%.
`O=C(c1ccc2nc(-c3ccco3)c(-c3ccco3)nc2c1)N1CCN(c2ccccc2)CC1` gave AmpC no deterg 95%, Sm TGR block 35µM*, RE007 growth inh 7%, Giardia FBPA inh inconclusive and AmpC detergent inconclusive.
`N#CC1=C(N)SC(N)=C(C#N)C1c1ccoc1` gave AmpC no deterg -23%, Sm TGR block 5µM*, Giardia FBPA inh inconclusive and AmpC detergent inconclusive.
For COc1cccc(C(=O)Nc2cccc(NC(=O)c3ccc(Cl)cc3Cl)c2)c1 the results were Sm TGR block -2% and AmpC detergent 6%.
`CCOC(=O)CSc1nc2ccccc2n2cnnc12` gave AmpC no deterg -10%, Sm TGR block 50µM*, RE007 growth inh -14%, Giardia FBPA inh inconclusive and AmpC detergent 3%.
`Cn1cc(S(=O)(=O)N2CCCCCC2)cc1C(=O)Nc1ccccc1F` gave Sm TGR block -2% and AmpC detergent 5%.
COc1ccc2c(c1)c(/C=N/Nc1nc3ccccc3[nH]1)c(C)n2C was read as AmpC no deterg -14%, Sm TGR block 4%, RE007 growth inh 7%, Giardia FBPA inh -14% and AmpC detergent -4%.
`c1nc(NC2CCCCCC2)c2[nH]cnc2n1` gave AmpC no deterg -23%, Sm TGR block -3%, RE007 growth inh 0%, Giardia FBPA inh -12% and AmpC detergent -7%.
Screening Fc1ccc(CNc2nc(-c3ccco3)cc(C(F)(F)F)n2)cc1 returned AmpC no deterg -36%, Sm TGR block 25µM*, RE007 growth inh 5%, Giardia FBPA inh -2% and AmpC detergent -3%.
For O=C(CCN=C1NS(=O)(=O)c2ccccc21)OCC(=O)c1ccccc1 the results were AmpC no deterg -41%, Sm TGR block -11%, RE007 growth inh -20% and AmpC detergent inconclusive.
CSc1nc(-c2ccco2)nn1C(=O)c1ccccc1 was read as AmpC no deterg -14%, Sm TGR block 16µM*, RE007 growth inh -2%, Giardia FBPA inh -9% and AmpC detergent 3%.
Cc1ccc(S(=O)(=O)c2nc(-c3ccc(Cl)cc3)oc2N2CCCCCC2)cc1 was read as Sm TGR block 40µM* and AmpC detergent -2%.
`CC1=C(C(=O)N2CCOCC2)C(c2ccc(O)cc2)NC(=S)N1` (centres undefined) gave AmpC no deterg -25%, Sm TGR block 3%, RE007 growth inh -12%, Giardia FBPA inh -4% and AmpC detergent -10%.
For CCn1c(SCc2cccc(C(F)(F)F)c2)nnc1-c1ccco1 the results were AmpC no deterg 5%, Sm TGR block 28µM*, RE007 growth inh 20%, Giardia FBPA inh 6% and AmpC detergent -1%.
Cc1nn(C)c(Cl)c1CN1CCN(CCC(C)C)C(CCO)C1 (centres undefined) was read as AmpC no deterg 1%, Sm TGR block -7%, RE007 growth inh -12%, Giardia FBPA inh 1% and AmpC detergent -2%.
COc1cc(/C=C/CN2CCN(CCC(C)C)C(CCO)C2)ccc1O (centres undefined) was read as AmpC no deterg 25%, Sm TGR block 13µM*, RE007 growth inh -14%, Giardia FBPA inh 0% and AmpC detergent 4%.
`CCS(=O)(=O)c1ncc(Cl)c(C(=O)Nc2ccccc2)n1` gave Sm TGR block 7.9µM* and AmpC detergent -6%.
`Cc1ccc2[nH]c(=O)c(CN(CCCO)S(=O)(=O)c3c(C)ccc4nsnc34)cc2c1` gave AmpC no deterg -14%, Sm TGR block 8%, RE007 growth inh -22%, Giardia FBPA inh -1% and AmpC detergent inconclusive.
Screening Cc1nc(CNC(=O)CC2C(=O)NCCN2Cc2ccoc2)nc2c1CCCC2 (centres undefined) returned AmpC no deterg -3%, Sm TGR block 14µM*, RE007 growth inh 11%, Giardia FBPA inh -16% and AmpC detergent -4%.
Cc1ccc(S(=O)(=O)N2CCN(C(=O)CSc3ccc(F)cc3)CC2)cc1 was read as AmpC no deterg 1%, Sm TGR block -2%, RE007 growth inh 3%, Giardia FBPA inh 15% and AmpC detergent 1%.
For Cc1noc(C)c1C(=O)Nc1ccccc1C(=O)NCCc1ccccc1 the results were AmpC no deterg -19%, Sm TGR block -20%, RE007 growth inh -11%, Giardia FBPA inh -6% and AmpC detergent -14%.
Cc1cccn2c(=O)c3cc(C(=O)NC4CCCCCC4)sc3nc12 was read as AmpC no deterg -9%, Sm TGR block 35µM*, RE007 growth inh 0%, Giardia FBPA inh 15% and AmpC detergent 0%.
Screening CCCCC(C(=O)O)C(C)CC(=O)Nc1nccs1 (centres undefined) returned AmpC no deterg -12%, Sm TGR block 6%, RE007 growth inh 4%, Giardia FBPA inh 12% and AmpC detergent 1%.
`Cc1cc(CNC(=O)COc2ccc(C#N)cc2)c2ccccc2n1` gave AmpC no deterg -8%, Sm TGR block 6%, RE007 growth inh -14%, Giardia FBPA inh -3% and AmpC detergent inconclusive.
For Cc1ccc(-c2csc(NC(=O)c3ccc(-c4ccccc4)cc3)n2)o1 the results were AmpC no deterg -21%, Sm TGR block 10µM*, RE007 growth inh -4%, Giardia FBPA inh -10% and AmpC detergent -13%.
`O=C(Nc1nc(-c2ccco2)c(-c2ccco2)s1)C1CCC1` gave AmpC no deterg 32µM*, Sm TGR block inconclusive, RE007 growth inh 30%, Giardia FBPA inh -16% and AmpC detergent inconclusive.
`O=C(CBr)c1ccc([N+](=O)[O-])c(CS(=O)(=O)c2ccc(Cl)cc2)c1` gave AmpC no deterg -37%, Sm TGR block 5µM*, Giardia FBPA inh 14% and AmpC detergent 1%.
Screening O=C(NCCc1ccccc1)c1cc(S(=O)(=O)N2CCCC2)ccc1F returned AmpC no deterg 0%, Sm TGR block -10%, RE007 growth inh 15%, Giardia FBPA inh -3% and AmpC detergent inconclusive.
`c1ccc(C2Nc3cccc4cccc(c34)N2)cc1` gave AmpC no deterg -20%, Sm TGR block 8.9µM*, RE007 growth inh 12%, Giardia FBPA inh inconclusive and AmpC detergent 2%.
Screening CCCCNC(=O)C1CCC(CNc2c(N3CCC(C)CC3)c(=O)c2=O)CC1 (centres undefined) returned AmpC no deterg 9%, Sm TGR block -1%, RE007 growth inh 3%, Giardia FBPA inh -2% and AmpC detergent 5%.
